7 compounds from PubChem BioAssay (NCATS) can be followed below.

Results filed as inconclusive are left out. The source made the active and inactive calls. Unless noted, calls follow the shape of the dose curve; as a rule, active = well fitted curve in either direction with a large enough effect (not every such curve was filed as active); inconclusive = small, poorly fitted or top-dose-only effect, or another doubt; inactive = flat fitted curve, though single readings scatter.

Assay [1] concerns the target Lysosomal acid glucosylceramidase (Homo sapiens) (UniProt P04062). Kind of assay: Glucocerebrosidase-p2 (AID 348; in the data active = potency below about 10 µM; also: potency is read from the fitted curve at half-maximal effect). Conditions: purified GBA, blue fluorogenic substrate, 40 min. The gist of the method: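 Compounds titrated from 0.6 nM upwards against 0.2 nM enzyme in pH 5.9 citric acid/KH2PO4, taurocholate, tween-20; blue fluorogenic substrate 80 uM, 40 min room temperature, stopped and read Ex 365/Em 440 for AC50.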

Assay [2] can be described thus: AP1 Signaling Pathway (AID 357). Also: % is scaled to controls: 0 for no effect and ±100 for the full control effect. Conditions: ME-180 AP-1-bla reporter, EGF-induced, beta-lactamase ratio, 5 h; at 7.69 µM (top of the series) unless noted. The gist of the method: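 Cells are seeded overnight, exposed to compound titrations and an EC50 level of EGF for 5 hours at 37 °C, then loaded with CCF4 dye for 2.5 hours. Beta-lactamase activity under the AP-1 element is read as a blue/green ratio.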

Assay [3] can be described thus: Stat Signaling Pathway (AID 446).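 Also: ME-180 cervical cancer cells given 40 pM IL-6 alongside compound; SIE-controlled beta-lactamase reporter measured as 460/530 nm FRET emission ratio; % is scaled to controls: 0 for no effect and ±100 for the full control effect.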 Conditions: ME-180 SIE beta-lactamase reporter, IL-6 stimulated, 5 h; at 7.69 µM (top of the series) unless noted. The gist of the method:
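Screening format detects activators and inhibitors alike: ME-180 SIE-bla cells stimulated at 40 pM IL-6 for 5 hrs with compound, then dual-emission beta-lactamase read at 405 nm excitation.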

Assay [4] concerns the target Glucocorticoid receptor (Homo sapiens) (UniProt P04150). In words: GR-EFC Redistribution (AID 451; calls by dose curve; also: potency is read from the fitted curve at half-maximal effect). Conditions: CHO-K1 GR-EFC translocation, beta-gal luminescence, 2 h. The gist of the method:
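CHO-K1 cells stably expressing nuclear-localized β-gal enzyme acceptor and GR fused C-terminally to the enzyme donor fragment; ligand-driven nuclear translocation restores β-gal by complementation. Compounds titrated up to 46 uM final, 2 h at 37 °C; luminescence read.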

The target of assay [5] is Mitogen-activated protein kinase 10 (Mus musculus) (UniProt Q61831). Kind of assay: JNK3 AlphaScreen Assay (AID 530).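 Also: kinase came from lysate of stimulated human HepG2 cells; % is scaled to controls: 0 for no effect and ±100 for the full control effect.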 Conditions: JNK3 lysate, c-Jun phosphorylation; series mostly up to 57.1 µM. The gist of the method: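 JNK3 came from HepG2 lysates pre-activated with IL-1beta and TNF-alpha and phosphorylated biotinylated GST-cJun (1-79) at 10 uM ATP, pH 7.6, room temperature. Compounds were titrated. AlphaScreen signal used anti-phospho-cJun (Ser73) antibody.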
(In Alpha technology, singlet oxygen from a donor bead excites a nearby acceptor bead.)

Assay [6] concerns the target 3',5'-cyclic-AMP phosphodiesterase 4B (Homo sapiens) (UniProt Q07343). Kind of assay: qHTS Assay for Inhibitors of PDE-IV (AID 607; active = well fitted activation curve with a large enough effect in the main read-out, with a control signal flat, not every such curve was filed as active; also: % of control where 0% means no effect). Conditions: HEK293 ACTOne CNG channel cells, membrane potential fluorescence; series mostly up to 22.9 µM. The gist of the method:
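The readout is membrane depolarisation from a cAMP-sensing CNG channel, detected with a potential dye at ex 535/em 590. Cells were HEK293-derived (endogenous PDE-IV) at 1000 cells/well, titrated up to 22.9 uM final.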
(In general: Quantitative high-throughput screening tests each substance at several concentrations.)

Assay [7] can be described thus: qHTS Assay for Lipid Storage Modulators (AID 1519; calls by dose curve). Conditions: Drosophila S3 cells, BODIPY lipid droplet/cell ratio, laser cytometry, cells loaded with oleic acid; for activity change, negative = inhibition: at 57.5 µM (top of the series). The gist of the method: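 Cells seeded at 5,000 per well were treated with compounds over a concentration series and loaded with oleic acid (400 uM, as added). Lipid droplet fluorescence (488 nm excitation, 500-530 nm channel) was read by laser-scanning cytometry and normalized to 20 uM Triacsin C.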

Assay [8] is described as follows: Primary qHTS for small molecule stabilizers of the endoplasmic reticulum resident proteome: Secreted ER Calcium Modulated Protein (SERCaMP) assay (AID 1508630; active = well fitted curve in the direction sought with a large enough effect; an effect the other way counts as inactive or inconclusive; also: % is scaled to controls: 0 for no effect and ±100 for the full control effect). Conditions: SH-SY5Y GLuc-SERCaMP (Gaussia luciferase released on ER calcium loss) secretion, thapsigargin, luminescence; series mostly up to 38.4 µM. A digest of the protocol: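 GLuc-SERCaMP-expressing SH-SY5Y cells, pretreated 16 h with compound, are challenged with thapsigargin to empty ER calcium stores; after 4 h, coelenterazine is added directly to the medium and luminescence is imaged.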

For assay [9], the target named is Cytochrome P450 1A2 (Homo sapiens) (UniProt P05177). Kind of assay: p450-cyp1a2 (AID 410; calls by dose curve; also: potency is read from the fitted curve at half-maximal effect). Conditions: recombinant CYP1A2, luciferin-ME demethylation, luminescence; series mostly up to 57 µM. The gist of the method:
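Human CYP1A2 (20nM) demethylated Luciferin-ME at its Km (100uM) in 100mM KPO4. After 10 min compound preincubation, NADPH regeneration ran the reaction 60 min at room temperature. Luciferin was read by luminescence, normalized to 57 uM furafylline.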

Assay [10] addresses Glucocorticoid receptor (Homo sapiens) (UniProt P04150). Kind of assay: GR-GFP Redistribution (AID 450;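 active = compounds whose dose series gives a full or clear partial fitted curve of increased nuclear translocation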; also: potency is read from the fitted curve at half-maximal effect). Conditions: U2OS GR-GFP nuclear translocation, laser cytometry, 2 h.
Assay [11] deals with Cytochrome P450 3A4 (Homo sapiens) (UniProt P08684). Kind of assay: qHTS Assay for Inhibitors and Substrates of Cytochrome P450 3A4 (AID 884; active = well fitted curve in the direction sought with a large enough effect; an effect the other way counts as inactive or inconclusive; also: potency is read from the fitted curve at half-maximal effect; nearly all actives have a fitted effect of over 50% in size). Conditions: recombinant CYP3A4, Luciferin-PPXE luminescence; series mostly up to 57.1 µM. A digest of the protocol: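 20 nM human CYP3A4 with 25 uM Luciferin-PPXE (at KM) in 200 mM KPO4, preincubated 10 min with compound; NADPH regeneration started a 60 min RT reaction. Luciferin detected by luminescence, normalized to 57 uM ketoconazole as full inhibition.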

The target is the same in assay [12]. Kind of assay: qHTS Assay for Activators of Cytochrome P450 3A4 (AID 885; active = well fitted curve in the direction sought with a large enough effect; an effect the other way counts as inactive or inconclusive; also: nearly all actives have a fitted effect of over 65% in size). Conditions: recombinant CYP3A4, Luciferin-PPXE luminescence, 60 min; series mostly up to 57.1 µM. A digest of the protocol:
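Steps: enzyme/substrate mix dispensed; compound added, 10 min RT; NADPH regeneration solution added, 60 min RT; luciferin detection buffer stops reaction; 20 min later luminescence measured.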

Assay [13] can be described thus: Confirmation and Secondary Assay for Modulators of Hemoglobin Beta Chain Splicing at IVS2 654 locus (AID 910; active = well fitted curve in the direction sought with a large enough effect; an effect the other way counts as inactive or inconclusive;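 also: per-well total GFP intensity by laser scanning cytometry after 2-day treatment; % of control where 0% means no effect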). Conditions: HeLa EGFP-654 splicing reporter, GFP fluorescence, 48 h; series mostly up to 38.3 µM. A digest of the protocol: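 HeLa cells stably carrying EGFP interrupted by mutant beta-globin IVS2-654 intron (CMV-driven) were treated with compound for 2 days at 37C; corrected splicing was scored as total peak GFP intensity per well (488 nm excitation, 500-520 nm emission).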

A short description of assay [14]: Confirmation and Secondary Assay for Modulators of Hemoglobin Beta Chain Splicing at IVS2 705 locus (AID 930; active = well fitted curve in the direction sought with a large enough effect; an effect the other way counts as inactive or inconclusive;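 also: HeLa cells stably expressing the EGFP-705 splicing reporter; % of control where 0% means no effect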). Conditions: HeLa EGFP-705 splicing reporter, GFP fluorescence, 48 h; series mostly up to 38.3 µM. The gist of the method: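 Splice-correction reporter: EGFP cDNA split by beta-globin intron 2 bearing the 705 mutation, stably in HeLa. Compound incubation 2 days, 37C; fluorescent objects 5-250 µm summed per well.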

Assay [15] has as its target Ubiquitin carboxyl-terminal hydrolase 1 (Homo sapiens) (UniProt O94782). In words: Inhibitors of USP1/UAF1: Pilot qHTS (AID 504865; active = well fitted curve in the direction sought with a large enough effect; an effect the other way counts as inactive or inconclusive;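 also: rhodamine fluorescence freed from ubiquitin-rhodamine substrate followed over time; top concentration of the series differs between compounds; % is scaled to controls: 0 for no effect and ±100 for the full control effect; nearly all actives have a fitted effect of over 35% in size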). Conditions: purified USP1/UAF1, Ub-rhodamine cleavage fluorescence; series mostly up to 54.9 µM. The gist of the method: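 USP1/UAF1 complex (1nM) preincubated with compound 15 min at room temperature, then Ub-Rho substrate (150nM final) added. Fluorescence read kinetically at 480/540 nm, 6 reads every 60 seconds. Buffer: 50mM HEPES pH 7.8, 0.5mM EDTA, 0.1 mg/ml BSA, 1mM TCEP, 0.01% Tween-20.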

Assay [16] deals with Cytochrome P450 2C19 (Homo sapiens) (UniProt P33261). In words: qHTS Assay for Inhibitors and Substrates of Cytochrome P450 2C19 (AID 899; active = well fitted curve in the direction sought with a large enough effect; an effect the other way counts as inactive or inconclusive; also: potency is read from the fitted curve at half-maximal effect; nearly all actives have a fitted effect of over 60% in size). Conditions: recombinant CYP2C19, luciferin-H EGE luminescence; series mostly up to 57.1 µM. A digest of the protocol:
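In 50mM KPO4, the reaction held 5nM enzyme and KM-level (10uM) Luciferin-H EGE; it ran 60 min at 37C after NADPH regeneration and a 10 min compound preincubation. Luminescence values were scaled to 57uM ketoconazole as complete inhibition.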

Assay [17] in a line: qHTS Assay for Identification of Small Molecule Agonists for Hypoxia Response Element Signaling Pathway (AID 914; active = well fitted activation curve with a large enough effect in the signal ratio, with a control signal flat, not every such curve was filed as active; the % refers to the signal ratio; also: % of control where 0% means no effect). Conditions: ME-180 (cervical carcinoma) HRE-bla reporter, beta-lactamase ratio, CoCl2, 17 h; activation: stronger effect = higher value. The gist of the method:
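Cells were plated overnight, pin-dosed with compound in a titration series, co-stimulated with EC50 CoCl2 and incubated 17 hours at 37 degrees Celsius. CCF4 substrate was then loaded, and AC50 values came from the 460nm/530nm ratio.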

[18] abbreviates: measured here: cell count channel max response.
Setting [19] is: measured here: lipid channel max response.

Sequence of Lysosomal acid glucosylceramidase (Homo sapiens) (P04062 whole entry, looked up): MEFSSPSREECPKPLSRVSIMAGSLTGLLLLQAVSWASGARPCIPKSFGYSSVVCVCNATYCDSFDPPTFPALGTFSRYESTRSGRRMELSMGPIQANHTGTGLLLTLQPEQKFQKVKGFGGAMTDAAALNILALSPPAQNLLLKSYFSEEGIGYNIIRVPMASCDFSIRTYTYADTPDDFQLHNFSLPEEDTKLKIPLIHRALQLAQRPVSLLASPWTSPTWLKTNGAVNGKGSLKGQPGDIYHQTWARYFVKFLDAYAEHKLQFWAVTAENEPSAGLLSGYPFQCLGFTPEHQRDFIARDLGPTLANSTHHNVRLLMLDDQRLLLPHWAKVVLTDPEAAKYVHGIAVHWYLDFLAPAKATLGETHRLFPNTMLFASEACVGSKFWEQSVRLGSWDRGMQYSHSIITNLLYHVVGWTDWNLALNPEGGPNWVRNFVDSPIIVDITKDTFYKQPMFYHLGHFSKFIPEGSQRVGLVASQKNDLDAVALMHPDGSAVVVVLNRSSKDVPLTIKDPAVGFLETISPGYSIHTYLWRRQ
Sequence of Glucocorticoid receptor (Homo sapiens) (P04150 whole entry, looked up, the tested form may be a part): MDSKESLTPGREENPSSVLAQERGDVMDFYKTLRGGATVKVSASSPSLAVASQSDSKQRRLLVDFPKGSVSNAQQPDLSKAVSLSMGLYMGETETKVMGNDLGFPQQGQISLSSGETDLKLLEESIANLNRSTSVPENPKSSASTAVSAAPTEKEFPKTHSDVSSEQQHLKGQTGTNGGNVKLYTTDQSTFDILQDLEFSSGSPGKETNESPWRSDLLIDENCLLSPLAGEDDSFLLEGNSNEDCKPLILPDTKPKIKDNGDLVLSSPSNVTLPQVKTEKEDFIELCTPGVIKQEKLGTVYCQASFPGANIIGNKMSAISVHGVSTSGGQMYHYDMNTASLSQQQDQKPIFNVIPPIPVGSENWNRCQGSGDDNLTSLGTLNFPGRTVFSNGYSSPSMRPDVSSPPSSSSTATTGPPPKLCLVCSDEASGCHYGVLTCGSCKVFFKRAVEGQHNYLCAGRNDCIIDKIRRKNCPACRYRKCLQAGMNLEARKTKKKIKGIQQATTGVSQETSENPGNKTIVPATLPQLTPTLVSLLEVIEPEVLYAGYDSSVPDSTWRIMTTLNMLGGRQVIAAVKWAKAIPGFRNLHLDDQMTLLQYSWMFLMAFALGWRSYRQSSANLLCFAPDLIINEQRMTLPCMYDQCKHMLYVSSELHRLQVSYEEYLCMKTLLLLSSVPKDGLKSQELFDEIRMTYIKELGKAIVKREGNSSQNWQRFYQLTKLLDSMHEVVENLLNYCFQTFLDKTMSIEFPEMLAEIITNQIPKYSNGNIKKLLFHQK
Sequence of 3',5'-cyclic-AMP phosphodiesterase 4B (Homo sapiens) (Q07343 whole entry, looked up): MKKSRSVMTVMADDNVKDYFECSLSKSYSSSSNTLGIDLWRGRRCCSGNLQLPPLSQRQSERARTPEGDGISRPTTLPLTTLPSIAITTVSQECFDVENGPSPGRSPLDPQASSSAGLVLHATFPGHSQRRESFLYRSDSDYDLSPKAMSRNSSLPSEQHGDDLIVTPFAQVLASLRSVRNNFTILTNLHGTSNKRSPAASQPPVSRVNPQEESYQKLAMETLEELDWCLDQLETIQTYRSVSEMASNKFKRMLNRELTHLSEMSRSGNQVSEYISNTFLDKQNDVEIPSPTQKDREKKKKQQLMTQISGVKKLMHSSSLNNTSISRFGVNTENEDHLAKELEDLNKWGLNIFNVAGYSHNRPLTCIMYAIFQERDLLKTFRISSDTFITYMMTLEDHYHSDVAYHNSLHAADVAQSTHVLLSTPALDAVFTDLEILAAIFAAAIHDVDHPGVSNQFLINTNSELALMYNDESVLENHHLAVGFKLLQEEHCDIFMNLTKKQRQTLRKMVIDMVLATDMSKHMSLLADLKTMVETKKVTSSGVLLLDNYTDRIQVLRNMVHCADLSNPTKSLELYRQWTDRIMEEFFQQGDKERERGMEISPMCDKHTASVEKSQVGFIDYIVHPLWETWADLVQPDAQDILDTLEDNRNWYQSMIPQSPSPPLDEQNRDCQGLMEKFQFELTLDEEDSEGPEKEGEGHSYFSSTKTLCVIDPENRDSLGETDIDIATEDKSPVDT
Sequence of Cytochrome P450 3A4 (Homo sapiens) (P08684 whole entry, looked up): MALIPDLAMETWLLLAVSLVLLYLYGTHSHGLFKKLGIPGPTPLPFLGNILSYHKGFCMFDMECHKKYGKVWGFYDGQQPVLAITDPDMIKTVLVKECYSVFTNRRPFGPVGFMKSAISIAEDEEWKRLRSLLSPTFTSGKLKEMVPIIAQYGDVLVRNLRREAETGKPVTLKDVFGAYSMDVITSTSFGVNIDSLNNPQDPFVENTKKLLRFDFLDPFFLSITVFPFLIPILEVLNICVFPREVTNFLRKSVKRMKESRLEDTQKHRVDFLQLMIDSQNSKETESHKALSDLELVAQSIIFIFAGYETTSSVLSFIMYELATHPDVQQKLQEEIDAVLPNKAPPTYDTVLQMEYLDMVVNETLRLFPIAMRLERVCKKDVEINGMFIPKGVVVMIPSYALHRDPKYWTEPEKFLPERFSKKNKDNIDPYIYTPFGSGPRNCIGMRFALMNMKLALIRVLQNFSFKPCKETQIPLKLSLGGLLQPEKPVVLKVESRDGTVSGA
Sequence of Cytochrome P450 1A2 (Homo sapiens) (P05177 whole entry, looked up): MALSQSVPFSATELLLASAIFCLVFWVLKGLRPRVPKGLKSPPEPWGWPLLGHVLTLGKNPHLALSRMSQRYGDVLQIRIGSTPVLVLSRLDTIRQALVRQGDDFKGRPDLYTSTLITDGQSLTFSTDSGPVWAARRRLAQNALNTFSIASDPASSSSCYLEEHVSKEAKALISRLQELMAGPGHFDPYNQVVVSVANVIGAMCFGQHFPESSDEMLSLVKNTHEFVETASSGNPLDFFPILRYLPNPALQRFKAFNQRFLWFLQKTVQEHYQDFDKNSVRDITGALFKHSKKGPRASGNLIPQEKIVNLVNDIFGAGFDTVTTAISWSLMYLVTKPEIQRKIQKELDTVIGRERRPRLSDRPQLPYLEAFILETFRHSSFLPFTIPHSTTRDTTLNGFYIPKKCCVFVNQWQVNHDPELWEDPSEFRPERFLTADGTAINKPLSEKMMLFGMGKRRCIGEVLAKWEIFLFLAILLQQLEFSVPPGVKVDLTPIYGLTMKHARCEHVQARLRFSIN
Sequence of Cytochrome P450 2C19 (Homo sapiens) (P33261 whole entry, looked up): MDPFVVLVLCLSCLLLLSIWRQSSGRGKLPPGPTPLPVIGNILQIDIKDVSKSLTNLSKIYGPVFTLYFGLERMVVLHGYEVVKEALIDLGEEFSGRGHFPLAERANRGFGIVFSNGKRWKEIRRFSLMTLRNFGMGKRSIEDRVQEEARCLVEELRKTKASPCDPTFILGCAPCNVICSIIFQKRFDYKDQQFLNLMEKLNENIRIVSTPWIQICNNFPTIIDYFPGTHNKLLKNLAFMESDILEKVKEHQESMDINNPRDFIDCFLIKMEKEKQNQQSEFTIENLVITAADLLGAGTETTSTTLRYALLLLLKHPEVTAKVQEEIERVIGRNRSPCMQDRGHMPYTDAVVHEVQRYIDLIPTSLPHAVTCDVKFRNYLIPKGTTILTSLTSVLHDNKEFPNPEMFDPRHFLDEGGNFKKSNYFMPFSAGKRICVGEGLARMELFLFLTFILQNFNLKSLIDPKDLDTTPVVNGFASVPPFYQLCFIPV
Sequence of Ubiquitin carboxyl-terminal hydrolase 1 (Homo sapiens) (O94782 whole entry, looked up): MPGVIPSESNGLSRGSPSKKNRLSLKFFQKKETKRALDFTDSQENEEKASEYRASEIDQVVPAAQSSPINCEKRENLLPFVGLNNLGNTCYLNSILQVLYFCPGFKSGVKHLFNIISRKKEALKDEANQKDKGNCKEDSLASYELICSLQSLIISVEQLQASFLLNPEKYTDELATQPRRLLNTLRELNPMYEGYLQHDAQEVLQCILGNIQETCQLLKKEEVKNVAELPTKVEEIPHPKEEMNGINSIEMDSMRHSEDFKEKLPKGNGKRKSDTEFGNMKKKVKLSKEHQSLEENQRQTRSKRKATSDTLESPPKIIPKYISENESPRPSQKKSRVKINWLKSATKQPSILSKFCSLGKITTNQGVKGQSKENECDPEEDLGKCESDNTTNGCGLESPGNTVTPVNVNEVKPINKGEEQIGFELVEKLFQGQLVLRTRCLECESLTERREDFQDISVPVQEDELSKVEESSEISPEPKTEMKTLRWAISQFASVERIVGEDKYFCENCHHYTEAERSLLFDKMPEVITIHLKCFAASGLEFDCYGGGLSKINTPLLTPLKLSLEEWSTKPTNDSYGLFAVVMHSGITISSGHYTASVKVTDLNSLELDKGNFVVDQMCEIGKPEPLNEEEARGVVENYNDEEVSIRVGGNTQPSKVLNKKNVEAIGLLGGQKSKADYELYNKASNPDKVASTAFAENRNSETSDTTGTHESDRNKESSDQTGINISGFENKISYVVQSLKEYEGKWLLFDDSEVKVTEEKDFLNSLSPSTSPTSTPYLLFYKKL

Consider `COc1ccc(C(=O)N2CCC3(CCN(Cc4ccccc4)CC3)CC2)cc1`, for which the Potency was > 11.4 µM (inactive) in [1] and > 46 µM (inactive) in assay [4]. In addition, the activity change, negative = inhibition in assay [2] was -0.685% (inactive); in assay [7] it was 0.635% (inactive). Further, the activity, negative = inhibition in assay [3] is 0.0273% (inactive). For the same compound, the Potency result in assay [5] and in [6] was “inactive” each time. The max response in assay [7] (setting [18]) was -0.0682%; in assay [7] (setting [19]), 7.94%. The result in assay [8] was inactive.
Regarding `COc1ccc(C(=O)N2CCC3(CCN(CC(C)C)CC3)CC2)cc1`, the Potency is > 11.4 µM (inactive) in assay [1] and > 46 µM (inactive) in assay [4]. For the same compound, the values for the activity change, negative = inhibition in assay [2] and in assay [7] were -18% (inactive) and -2.62% (inactive), respectively. In assay [3], the activity, negative = inhibition is -2.75% (inactive). Moreover, the Potency result in assay [5] and in assay [6] was “inactive” throughout. Moreover, the results for the max response in assay [7] (setting [18]) and in assay [7] (setting [19]) were -10.1% and -11.3%, respectively. In addition, the outcome in assay [8] was inactive.
`COc1ccccc1CN1CC2(CCN(C(=O)c3cc(C(F)(F)F)cc(C(F)(F)F)c3)CC2)C1`: the Potency in assay [1] was > 11.4 µM (inactive); in [4] it was > 46 µM (inactive). For the same compound, the figures for the activity change, negative = inhibition in [2] and in assay [7] were 1.43% (inactive) and -1.27% (inactive), respectively. Moreover, the activity, negative = inhibition in assay [3] was 3.93% (inactive). Also, the Potency entry in assay [5] is “inactive”. The max response in assay [7] (setting [18]) was 11.2%; in assay [7] (setting [19]), 10.9%. The result in [8] was inactive.
For `Cn1cccc1C(=O)N1CCC2(CC1)CCN(c1ccncc1)CC2`, the results for the Potency in assay [1] and in assay [4] were > 11.4 µM (inactive) and > 46 µM (inactive), respectively. In addition, the values for the activity change, negative = inhibition in [2] and in assay [7] were -0.611% (inactive) and 1.02% (inactive), respectively. In [3], the activity, negative = inhibition was 6.85% (inactive). In addition, the Potency result in assay [5] and in assay [6] was “inactive” throughout. Also, the max response was -0.0216% in assay [7] (setting [18]) and 2.95% in [7] (setting [19]). Moreover, the result in assay [8] was inactive.
For the compound `Cc1cnc(CNc2ncncc2-c2ccccc2CN(C)C)cn1`, the Potency in [1] was > 11.4 µM (inactive); in assay [9] it was 12.6 µM (active); in assay [10] it was > 46 µM (inactive); in assay [4], > 46 µM (inactive); in assay [11], 3.16 µM (active). Also, the activity, negative = inhibition in [3] is 17.1% (inactive). In addition, the Potency result in assay [5], in assay [6], in assay [12], in assay [13] and in assay [15] was “inactive” in each case. Also, the result in [14] and in assay [8] was inactive. In assay [7], the activity change, negative = inhibition is -8.48% (inactive). In addition, the max response in assay [7] (setting [18]) is 4.47%; in assay [7] (setting [19]), 0.168%.
As for `COC(=O)N1CCC2(CCCN(c3ccccn3)C2)CC1`, the Potency in assay [1] is > 11.4 µM (inactive); in [4] it was > 46 µM (inactive); in assay [16], 3.16 µM (active). Besides, the activity change, negative = inhibition was -5.95% (inactive) in assay [2] and 1.3% (inactive) in assay [7]. In addition, in [3], the activity, negative = inhibition was -6.11% (inactive). For the same compound, the Potency entry in assay [5] and in assay [6] was “inactive” throughout. Moreover, the max response in assay [7] (setting [18]) was found to be 13.5%; in assay [7] (setting [19]), 15.8%. In assay [8], the result was inactive.
For `O=C(c1cccc(F)c1)N1CCC2(CCCN(c3ccccn3)C2)CC1`, the results for the Potency in [1] and in [4] were > 11.4 µM (inactive) and > 46 µM (inactive), respectively. Also, the activity change, negative = inhibition in assay [2] was -14% (inactive); in [7], 6.75% (inactive). Besides, the activity, negative = inhibition in assay [3] was -2.13% (inactive). For the same compound, the Potency result in assay [5] and in assay [6] was “inactive” in each case. The activation in assay [17] is -10.7% (inactive). The max response was determined as 9.06% in assay [7] (setting [18]) and 21.3% in assay [7] (setting [19]). The outcome in [8] was inactive.
